ERAP1 inh = blocks human ERAP1 aminopeptidase activity. recombinant ERAP1, Leu-AMC fluorescence, 60 min. inhibition, % at 10.7 µM. 340,000 tested, 0.15% active;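 active = mean replicate inhibition of at least 30%, or all replicates individually reaching that 30% level; inactive = mean below 30% and not every replicate reaching it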;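 note: 0% = neutral control wells and 100% = L-leucinethiol positive control wells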
DENV2 CPE rescue = protects cells from dengue virus 2 cytopathic effect. DENV2-infected cells, cytopathic effect rescue, plate reader. CPE inhibition, % at 9.99 µM. 350,000 tested, 1.7% active. AID 651640; in the data active = CPE inhibition above about 20%, passing the limit was not always enough; inconclusive = no clear call, values can overlap the other calls; tested in BHK-21 cells;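 note: 0% = median of neutral control wells and 100% = median of positive control wells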
rRNA inh HTS = selective bacterial rRNA inhibition in E. coli. E. coli WT GFP vs humanized-ribosome RFP mutants, fluorescence, 24 h; active compounds read low; DMSO median 0, no signal -100. GFP signal change (wild-type ribosome), % (no concentration beside the values). 350,000 tested, 1.6% active. AID 720706;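 active = significant combined selectivity score with lowered wild-type GFP, culture density cut under 30%, mutant RFP and density less affected; inactive = any of these conditions unmet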
CaV13 ICDI inh = Primary screen for inhibitors of IQ motif and Ca2+-dependent inactivation inhibitor domain binding in CACNA1D, Förster resonance energy transfer in living cells, …; HEK cells, CFP/YFP FRET ICDI-IQ, plate reader, 10 min; percent FRET-ratio fall versus neutral wells; inhibition, % at 12.3 µM; 340,000 tested, 0.098% active;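 active = mean replicate inhibition of at least 30% and at least 1% of replicates passing that level; inconclusive = only one of the two criteria is met; inactive = neither criterion is met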;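 note: 0% = median of the neutral control wells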
PGC1a acetyl inh = PGC1a acetylation modulation, inhibitor mode; U2OS PGC1a acetylation, AlphaScreen anti-acetyl-lysine; with virally co-expressed GCN5 acetyltransferase; inhibition, % at 15.6 µM; 350,000 tested, 0.17% active; AID 651687;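 active = every replicate shows inhibition of at least 40%; inconclusive = mean inhibition at least 40% but some replicate below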;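 note: 0% = neutral control wells and 100% = positive control wells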
GSIS activator = primary screen for activators of insulin secretion dependent on glucose, INS-1E cells, GLuc reporter luminescence. INS-1E GLuc reporter insulin secretion, 2-3 h. 370,000 tested, 0.61% active. activation, % at 16.6 µM;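 active = lowest replicate activation of at least 40%, so every replicate reaches that level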;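 note: 0% = median of neutral control wells and 100% = median of IBMX positive control wells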
* = called active by the depositor; u = inconclusive; x = no result shown; ! = not active in a repeat. Rows were chosen to be rich in hits. Some 3.2% of all compounds tested hit in one or more screens of this group.

SMILES	ERAP1 inh	DENV2 CPE rescue	rRNA inh HTS	CaV13 ICDI inh	PGC1a acetyl inh	GSIS activator
CN(C)CCNc1ncnc2c1cnn2-c1ccc(Cl)cc1	2.2	39.7*	-2.7	-5.2	-6.6	-8.5
COc1ccc(S(=O)(=O)Cc2ccc(C(=O)N3CCN(Cc4ccccc4)CC3)o2)cc1	x	3.6	-1.5	57.9*	30.4	-2.6
CCNC(=O)C[C@H]1CC[C@@H]2[C@H](COC[C@@H](O)CN2Cc2ccc(Cl)c(Cl)c2)O1	-2.4	-4.1	-3.9	x	4.8	-13.8
CCOC(=O)Cn1c2[n+](c3ccccc31)CC(O)CS2 (stereo not drawn)	78.2*	2.2	5.0	-6.5	0.0	46.9
O=C(NCc1ccccc1)[C@H]1CCCN1C(=O)[C@H]1CCCN1C(=O)c1ccccc1	-4.3	9.9	6.7	-11.2	x	x
C[C@@H]1CCCCO[C@H](CN(C)S(=O)(=O)c2ccc(F)cc2)[C@@H](C)CN([C@@H](C)CO)C(=O)c2cc(NC(=O)CCCN(C)C)ccc2O1	2.0	-11.3	1.4	x	3.8	6.2
COc1ccc(CN(C)C[C@@H]2Oc3c(NC(=O)Nc4ccc(OC)cc4)cccc3C(=O)N([C@H](C)CO)C[C@H]2C)cc1	-1.1	41.8*	-5.9	x	23.5	0.4
COc1ccc(C(=O)c2cc3ccc(O)cc3oc2=O)cc1	0.1	x	-17.6*	-2.3	7.3	-3.7
CCCc1nc2c(=O)n(C)c(=O)nc-2n(C)n1	2.7	-14.9	-45.5	1.9	74.5*	-39.6
CCS(=O)(=O)Nc1ccc2c(c1)C(=O)N(C)C[C@@H](OC)[C@H](C)CN[C@H](C)CO2	0.9	-4.8	3.4	x	x	9.5
[N-]=[N+]=NCc1ccccc1C[C@]1(C(=O)N2CCOCC2)COC(c2ccc(OCCCO)cc2)=N1	2.8	9.4	x	x	x	x
C[C@@H]1CN([C@H](C)CO)C(=O)c2c(c3ccccc3n2C)-c2ccccc2CO[C@@H]1CN(C)S(=O)(=O)c1ccc(F)cc1	x	x	1.5	x	x	-10.4
Cc1ccc(-c2nc3c(Br)cc(C)cn3c2Cc2cccc(Cl)c2)cc1	0.2	5.5	-5.6	-10.9	x	-19.8
COC1=CC(=O)c2c(ccc3ncnc(N)c23)C1=O	-2.7	-0.9	x	-2.0	66.1*	x
CC(C)c1cn(CC[C@H]2CC[C@H](NC(=O)C3CC3)[C@H](CO)O2)nn1	4.1	61.9*	1.1	x	-6.7	-9.3
C[N+]1(CC2COC3(CCCCC3)O2)CCCCC1 (stereo not drawn)	54.0*	6.1	11.2	-2.7	7.6	9.0
COc1ccccc1-c1cncc(NC(C)=O)n1	-1.6	27.3*	9.7	-5.0	7.0	7.2
NC(=O)c1ccc(Nc2nnc(-c3ccc(O)cc3)c3ccccc23)cc1	-3.6	x	-23.4*	4.0	-13.2	-4.0
C[C@H]1CN([C@@H](C)CO)C(=O)c2cc(Br)cnc2O[C@@H]1CN(C)C(=O)Nc1ccc(C(F)(F)F)cc1	1.2	18.0	-12.2*!	-6.4	-4.5	-9.8
COc1ccc2c3c(n(C)c2c1)[C@H](CO)N(C(C)=O)CC31CCN(Cc2cncnc2)CC1	x	x	-1.9	x	x	0.9
CCC(=O)N1C[C@H](C)[C@H](OC)CN(C)C(=O)c2cc(NC(=O)COC)ccc2OC[C@H]1C	-2.3	20.7*	-2.5	x	0.9	5.7
COc1cc(C(=O)NCCCNc2nc3c(C)cc(C)cc3cc2C#N)cc(OC)c1OC	5.6	-2.8	19.4	58.6*	2.0	20.4
C[C@@H]1CN([C@@H](C)CO)C(=O)Cc2cc(NC(=O)CCN3CCOCC3)ccc2O[C@@H]1CN(C)Cc1ccc(-c2ccccc2)cc1	2.3	-3.1	2.2	x	1.3	-4.3
C[C@H](CO)N1C[C@H](C)[C@@H](CN(C)C(=O)c2ccccc2)OCCCC[C@H](C)Oc2ccc(NC(=O)Nc3ccc(F)cc3)cc2C1=O	-4.5	15.4	-2.1	x	0.3	-30.7
CN(Cc1cccs1)C(=O)COc1cccc(-n2cnnn2)c1	x	x	x	-3.7	x	x
SMILES	ERAP1 inh	DENV2 CPE rescue	rRNA inh HTS	CaV13 ICDI inh	PGC1a acetyl inh	GSIS activator
O=C(Nc1ccccc1)N1CCCCN2[C@H](CO)[C@@H](c3ccc(-c4ccccc4F)cc3)[C@@H]2C1	-0.3	10.0	-54.0	x	-10.2	-34.1
Cc1ccc(-c2cc(C(=O)NCc3cnn(C)c3)c3cc(Br)ccc3n2)cc1	x	x	x	-7.6	-1.1	334.9*
CSc1nc(Cl)cc(Nc2ccccc2N)n1	-4.6	x	-23.4*	-4.6	-4.6	14.9
Cc1noc(C)c1NC(=O)Nc1cccc2c1O[C@@H](CN(C)C)[C@H](C)CN([C@@H](C)CO)C2=O	1.0	15.3	1.3	x	-1.6	1.4
Cc1cc(C)n2c(Nc3ccc4c(c3)OCCO4)c(-c3ccccn3)nc2n1	54.3*	2.9	4.6	-10.8	x	-14.9
C[C@H]1CN([C@@H](C)CO)C(=O)c2cc(-c3cccc(F)c3)cnc2O[C@H]1CN(C)C(=O)C1CC1	x	x	4.7	x	-7.2	2.1
c1ccc(CCNc2ncnc3ccccc23)cc1	4.1	-0.4	-1.7	-2.7	x	-26.6
CCOC(=O)C1=C(C)N(C[C@@H]2CC[C@@H](Cc3ccc4cc(OC)ccc4c3)O2)C(=O)NC1c1ccc(OC)cc1 (stereo partly drawn)	2.2	-6.0	3.3	-5.7	-5.8	-10.5
O=C(C[C@@H]1CC[C@H](NC(=O)Nc2ccccc2F)[C@@H](CO)O1)NCc1ccc(F)cc1	1.1	-5.4	3.3	x	-8.4	11.7
CCOc1ccc(NC(=O)c2nn(C)cc2Br)cc1	x	x	x	-8.6	-17.5	x
C=CC(=O)N1C/C(=C/c2ccccc2)C(=O)/C(=C\c2ccccc2)C1	2.9	u	-43.8*	-5.5	72.8*	49.6*
C[C@H]1CN([C@@H](C)CO)C(=O)CCCn2cc(nn2)CO[C@H]1CN(C)C(=O)c1cc(-c2ccccc2)on1	x	x	-2.9	x	4.0	2.9
O=C(C[C@@H]1CC[C@H]2[C@@H](COC[C@@H](O)CN2S(=O)(=O)c2cccc(F)c2)O1)Nc1ccccc1	x	-2.0	-1.9	x	-4.4	3.7
Nc1ccc(N=Nc2ccccc2)c(N)n1	6.0	0.2	-24.2*	-6.1	9.8	x
C[C@H]1CCCCO[C@H](CN(C)Cc2ccc3c(c2)OCO3)[C@@H](C)CN([C@@H](C)CO)C(=O)c2cc(NS(=O)(=O)c3cccs3)ccc2O1	x	41.0*!	1.3	x	2.6	6.5
COc1ccc2c3c([nH]c2c1)[C@H](CO)N(C(=O)Nc1cccc(F)c1)CC31CN(CC2CC2)C1	2.3	24.8*	-7.7	x	-4.2	-14.7
C[C@@H]1CN([C@@H](C)CO)C(=O)c2cccc(NC(=O)Nc3ccc(F)cc3)c2O[C@H]1CN(C)C	-1.4	-2.6	3.1	x	1.3	25.6
CN(C)C(=O)C[C@H]1CC[C@@H](NC(=O)C2CCOCC2)[C@@H](CO)O1	4.6	-2.8	5.8	x	6.8	6.8
C=CCNC(=S)N(C)[C@H]1C[C@H]2c3cc(-c4ccccc4C)ccc3CCN2C[C@H]1[C@H](C)O	-0.1	-5.6	-30.5*	-4.8	x	-47.3
CCOC(=O)C1=C(C)Nc2ccccc2N=C1NC(=O)C(c1ccccc1)c1ccccc1	-1.8	6.5	-20.9*	-3.0	0.3	x
Cc1noc(C)c1S(=O)(=O)Nc1ccc2c(c1)C(=O)N([C@H](C)CO)C[C@H](C)[C@H](CN(C)C(=O)Nc1ccccc1)OCCCC[C@H](C)O2	0.8	32.6*	-0.9	x	-9.9	-19.4
